# PubChem BioAssay AID602357 (National Center for Advancing Translational Sciences (NCATS), 2012)
# Results filed as inconclusive are left out. Active and inactive are the calls of the source. Calls come from the whole dose curve; as a rule, active = well fitted inhibition curve with a large enough effect; inconclusive = small, poorly fitted or top-dose-only effect; inactive = no such curve, though single readings can be large or run the other way.
# Molecular target: Luciferin 4-monooxygenase (Photinus pyralis) (UniProt P08659)
# Experiment: FLuc inhibitory activity for the follow-up compounds in a biochemical assay with Km concentrations of substrate
# Conditions: purified FLuc, Km substrates, luminescence; series mostly up to 57.5 µM; activity change, negative = inhibition: at the top concentration
# How it was run: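 qHTS: compounds titrated 12 points (~60 uM to 0.3 nM) against 10 uM D-luciferin and 10 uM ATP. Reaction started with 10 nM enzyme in Tris acetate pH 7.5 buffer with Mg acetate, Tween-20, BSA; luminescence imaged.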
# Luciferin 4-monooxygenase (Photinus pyralis), sequence (P08659 whole entry, looked up): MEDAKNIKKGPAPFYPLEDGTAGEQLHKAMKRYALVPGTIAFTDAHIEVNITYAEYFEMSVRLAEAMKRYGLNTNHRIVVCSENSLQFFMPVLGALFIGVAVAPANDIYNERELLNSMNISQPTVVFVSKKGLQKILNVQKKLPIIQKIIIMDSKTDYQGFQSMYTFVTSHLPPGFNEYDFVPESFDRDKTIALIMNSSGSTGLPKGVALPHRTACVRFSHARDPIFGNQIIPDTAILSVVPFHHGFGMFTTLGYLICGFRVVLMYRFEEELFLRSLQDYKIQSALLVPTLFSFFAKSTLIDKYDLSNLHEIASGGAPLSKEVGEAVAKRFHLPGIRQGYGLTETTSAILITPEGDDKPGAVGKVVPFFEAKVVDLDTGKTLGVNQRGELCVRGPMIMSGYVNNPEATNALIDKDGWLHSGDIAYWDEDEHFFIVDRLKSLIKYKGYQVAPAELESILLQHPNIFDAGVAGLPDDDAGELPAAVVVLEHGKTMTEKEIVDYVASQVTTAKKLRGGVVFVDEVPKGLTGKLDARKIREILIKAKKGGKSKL
Structure (SMILES),Potency,"activity change, negative = inhibition"
Cc1ccc2sc(-c3ccc(N)cc3)nc2c1,0.183 µM (active),
COc1ccc(C(=O)Nc2ccccc2C(=O)N/N=C/c2ccc(O)c(OC)c2)cc1,0.0037 µM (active),
O=C(Nc1ccccc1C(=O)O)c1ccc(NC(=O)C2CC2)cc1,2.59 µM (active),
COc1ccc(C(=O)Nc2cccc(C(=O)O)c2)cc1S(=O)(=O)N1CCCC1,5.17 µM (active),
CC(C)(C)C(=O)Nc1ccc(-c2nc3ccccc3s2)cc1,0.0116 µM (active),
O=C(O)c1cccc(NC(=O)c2cccc(S(=O)(=O)N3CCc4ccccc4C3)c2)c1,36.6 µM (active),
O=C(Nc1ccccc1C(=O)O)c1cccc(NC(=O)c2ccccc2Br)c1,32.6 µM (active),
COc1cc(OC)cc(-c2nc3ccccc3s2)c1,6.51 µM (active),
Cc1ccc(C(=O)Nc2cccc(C(=O)O)c2)cc1S(=O)(=O)N1CCOCC1,0.291 µM (active),
COc1cccc(-c2nc3ccccc3s2)c1,1.3 µM (active),
CC(=O)Nc1cccc(-c2nc3ccccc3s2)c1C,23.1 µM (active),
Cc1ccc(NS(=O)(=O)c2ccc(Cl)c(C(=O)Nc3cccc(C(=O)O)c3)c2)cc1,,-10.3% (inactive)
Cc1c(NC(=O)c2cc(-n3cnnc3)ccc2Cl)cccc1-c1nc2ccccc2s1,0.58 µM (active),
Nc1ccc2nc(-c3ccc(O)cc3)sc2c1,0.41 µM (active),
Cc1ccc(C(=O)Nc2cccc(C(=O)O)c2)cc1S(=O)(=O)N1CCCCC1,0.0651 µM (active),
Cc1c(NC(=O)C(C)(C)C)cccc1-c1nc2ccccc2s1,3.26 µM (active),
O=C(Nc1ccccc1-c1nc2ccccc2s1)c1ccc(Br)o1,,-1.3% (inactive)
